# Measurements taken from PubChem BioAssay AID485313 (National Center for Advancing Translational Sciences (NCATS), 2010).
# In all, about 320,000 compounds went through this assay and about 7,600 (2.4%) were called active. About 3% were inconclusive and are not listed. This is one part of a sample in which actives are shown more often than they occur. A number with no mark means an inactive call. The call rests on the fitted dose curve; in most records, active means well fitted activation curve with a large enough effect; inconclusive means small, poorly fitted or top-dose-only effect; inactive means no such curve, though single readings can be large or run the other way.
# Test: qHTS Assay for NPC1 Promoter Activators; further: nearly all actives have a fitted effect of over 60% in size;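 on activation: reporter is driven by a mutant NPC1 promoter; % of control where 0% means no effect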
# Details: Huh7 NPC1 promoter luciferase reporter, 24 h; series mostly up to 9.22 µM; activation: at the top concentration
# Outline: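 Huh7 cells stably carrying NPC1 promoter–luciferase, plated in Opti-MEM with 10% FBS for 2 h, were exposed to compound in DMSO for 24 h at 37 °C; luciferase reagent was added for 10 min and luminescence read.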
# Potency means the concentration at half of the fitted maximal effect.
SMILES,activation,Potency
CCN(C(=O)COC(=O)c1c(C)nn(-c2ccccc2)c1Cl)c1c(N)n(Cc2ccccc2)c(=O)[nH]c1=O,-0.895%,–
Cc1ccc(Nc2nc(-c3ccc(O)cc3O)cs2)nc1,–,2 µM (active)
O=C(CNC(=O)c1ccc(F)cc1)c1ccccc1,–,1.41 µM (active)
Nc1nonc1C(=O)NCCc1ccccc1,-0.723%,–
O=C(NC(Nc1nc2ccc([N+](=O)[O-])cc2s1)(C(F)(F)F)C(F)(F)F)c1ccccc1,-37.5%,–
COc1nc(-c2ccc(Cl)cc2)ccc1-c1noc(-c2cccs2)n1,-0.243%,–
CCC1CCC2(CC1)NC(=O)N(CC(=O)Nc1ccc(OC)cc1)C2=O (centres undefined),-1.13%,–
CC(Sc1nnc(-c2cccs2)n1C1CC1)C(=O)NCC1CCCO1 (centres undefined),-1.05%,–
COc1cccc(CNC(=O)COC(=O)CN2C(=O)NC3(CCCCC3C)C2=O)c1 (centres undefined),-2.19%,–
c1ccc(CCc2nc(-c3ccncc3)no2)cc1,12.1%,–
Cc1cccc(C)c1OC(=O)CSc1nnc(-c2ccccc2)o1,-0.799%,–
S=C(c1ccc(-c2ccccc2)o1)N1CCCCC1,–,2.24 µM (active)
Cn1c(CCN2CCCC2)nc2cc(NS(=O)(=O)c3ccccc3)ccc21,-7.01%,–
N#Cc1ccccc1S(=O)(=O)N1CCN(Cc2c(O)ccc3ccccc23)CC1,-0.384%,–
Cc1cc(C)c(CN2CCN(C(=O)Cn3ccc(NC(=O)OCc4ccccc4)nc3=O)CC2)c(C)c1,-15%,–
OCC[C@H]1C[C@H](O)[C@@H](O)[C@]2(Cc3ccccc3CO2)O1,3.77%,–
COc1ccc(CCNC(=O)COC(=O)c2cc(=O)c3ccccc3o2)cc1,-3.16%,–
COc1ccc(C(=O)OCC(=O)N2CC(=O)Nc3ccccc32)cc1Br,0.925%,–
CN(CC(=O)Nc1ccc(OC(F)(F)F)cc1)C(=O)C1CCC1,-1.1%,–
CCN(C(=O)COC(=O)Cc1c(F)cccc1Cl)c1c(N)n(Cc2ccccc2)c(=O)[nH]c1=O,-0.302%,–
CN(C(=O)c1ccccn1)c1nnc(-c2ccccn2)s1,–,2.51 µM (active)
Cc1cccc(-c2nc3ccc(C(=O)NCCN4CCN(C)CC4)cc3nc2-c2cccc(C)c2)c1,0.0884%,–
Cc1c(NC(=O)Nc2ccccc2)cccc1[N+](=O)[O-],0.25%,–
CCc1ccccc1NC(=O)CN(C)C(=O)c1cc(C2CC2)nn1-c1ccccc1,-0.178%,–
COc1ccc(OCCCC(=O)NCCc2ccccc2)cc1,0.654%,–
CC(C)CNC(=O)c1cc(-c2ccc(Br)cc2)on1,–,3.16 µM (active)
CC(C)c1ccc(NC(=S)NC2CC3C=CC2C3)cc1 (centres undefined),–,3.98 µM (active)
Cc1cc(F)ccc1S(=O)(=O)Nc1ccc(C(=O)N(C)Cc2ccco2)cc1,-7.8%,–
COc1ccc(N2CCN(C(=O)c3ccc4c(Cl)c5c(nc4c3)CCCC5)CC2)cc1,-3.17%,–
